An excerpt weighted towards active compounds, which were near 2% of everything screened.
Gli-Sufu block: Gli-Sufu pathway antagonism; Sufu-KO-LIGHT fibroblasts, Gli luciferase reporter luminescence; inhibition, % at 5 µM; hit rate 0.74% among 340,000; AID 588413;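 active = inhibition above about 55%, limit read from the data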
Jurkat NFkB inh: inhibitors of the PMA/ionomycin-induced NF-kB reporter in Jurkat cells | PMA/ionomycin-induced NF-kB luciferase reporter, luminescence | hit rate 0.53% among 330,000 | AID 435003 | inhibition, % at 4 µM; in the data active = inhibition above about 50%
GalR3 antag: blocks the human galanin receptor 3. AID 651719. hit rate 0.44% among 360,000. inhibition, % at 3 µM. O60755. HEK293 GalR3-CNG cAMP membrane potential fluorescence; galR3 body fused to GalR1 C-terminus;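 active = inhibition above the screen-wide average plus 3 SD, cut at about 13% in these data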;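 also: forskolin and galanin both at EC90 stimulate the cells; cAMP rise reported by CNG channel membrane potential dye signal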
Target sequence (O60755 1-299 limits assumed): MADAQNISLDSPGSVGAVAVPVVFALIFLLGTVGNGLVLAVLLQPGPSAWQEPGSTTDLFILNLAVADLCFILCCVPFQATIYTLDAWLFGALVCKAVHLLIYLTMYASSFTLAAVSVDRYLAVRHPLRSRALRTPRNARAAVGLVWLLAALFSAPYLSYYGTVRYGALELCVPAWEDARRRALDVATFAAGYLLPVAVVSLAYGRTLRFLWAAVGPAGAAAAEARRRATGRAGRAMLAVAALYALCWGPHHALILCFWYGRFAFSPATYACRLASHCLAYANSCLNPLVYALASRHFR
NR2F2 inh: NR2F2 (human) inhibition, primary screen | hit rate 0.7% among 370,000 | inhibition, % at 8.6 µM | HEK293T NGFI-A luciferase reporter, luminescence | AID 686940;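 active = inhibition above a per-plate cutoff, mean inhibition of test wells between control levels plus 3 SD, cut at about 38% in these data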;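 also: cells cotransfected with COUP-TFII expression vector driving the NGFI-A reporter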
Target sequence (P24468 whole entry, looked up): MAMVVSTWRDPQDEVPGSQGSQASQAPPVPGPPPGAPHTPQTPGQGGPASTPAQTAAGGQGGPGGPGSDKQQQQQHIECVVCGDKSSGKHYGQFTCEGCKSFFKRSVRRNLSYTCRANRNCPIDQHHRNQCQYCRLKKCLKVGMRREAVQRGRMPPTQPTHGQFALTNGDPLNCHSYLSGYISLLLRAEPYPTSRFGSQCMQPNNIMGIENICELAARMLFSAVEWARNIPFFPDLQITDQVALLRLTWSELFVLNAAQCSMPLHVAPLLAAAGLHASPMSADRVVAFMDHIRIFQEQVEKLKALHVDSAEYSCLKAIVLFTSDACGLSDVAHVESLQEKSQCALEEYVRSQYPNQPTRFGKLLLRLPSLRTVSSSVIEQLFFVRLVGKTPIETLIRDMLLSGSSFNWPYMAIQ
697 NFkB inh: inhibitors of the PMA/ionomycin-induced NF-kB reporter in 697 B cells; 697 B-cell NF-kB luciferase reporter, 16 h; hit rate 0.33% among 330,000; inhibition, % at 4 µM; AID 435022; in the data active = inhibition above about 35%
Jurkat NFkB conf: inhibitors of the PMA/ionomycin-induced NF-kB reporter in Jurkat cells, retest | shares compounds with Jurkat NFkB inh | Jurkat NF-kB luciferase, 16 h | hit rate 27% among 2,700 | inhibition, % at 4 µM | AID 435020;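 active = inhibition reaching about 45% at 4 µM in either replicate, limit read from the data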
Each line names hits and unclear results; the compound was inactive in the other large screens (follow-up assays come after a bar, where shown).

Cn1cc(C(=O)N/N=C/c2c(O)ccc3ccccc23)ccc1=O	Jurkat NFkB inh 58.5 | Jurkat NFkB conf 75.8
Cc1cccc(OCC(=O)Nc2cc(C)ccc2O)c1	Jurkat NFkB inh 71.7 | Jurkat NFkB conf 55.0
COC(=O)[C@]12C[C@H](CC(=O)NCC3CCCCC3)C(=O)N(CCc3ccc(OC)c(OC)c3)C1=C[C@H](COCc1ccccc1)O[C@@H]2C	none (no result: Gli-Sufu block, Jurkat NFkB inh, GalR3 antag, 697 NFkB inh)
COc1ccc(C(=O)Nc2ccc(-c3ccc(C)o3)cc2)cc1S(=O)(=O)N1CCOCC1	Jurkat NFkB inh 58.6, GalR3 antag 93.6, NR2F2 inh 75.1 | Jurkat NFkB conf inactive
Cc1ccccc1CN1CCCCC(NC(=O)c2cccc([N+](=O)[O-])c2)C1=O (stereo not given)	none (no result: Gli-Sufu block, Jurkat NFkB inh, GalR3 antag, 697 NFkB inh)
Cc1ccc(/C=N/NC(=O)c2ccc3ccccc3c2)s1	Jurkat NFkB inh 51.5 | Jurkat NFkB conf inactive
COc1ccc(Oc2c(Cl)cnn(-c3cc(C)cc(C)c3)c2=O)cc1	none (no result: Gli-Sufu block, Jurkat NFkB inh, GalR3 antag, 697 NFkB inh)
COc1cc(/C=N/O)ccc1OCc1ccccc1Cl	none | Jurkat NFkB conf inactive
O=C(CNC(=O)c1ccco1)N=Nc1c(O)n(CCc2ccccc2)c2ccccc12	Jurkat NFkB inh 67 | Jurkat NFkB conf 51
Cc1noc(C)c1COc1cccc(C(=O)OCC(=O)N2CC(=O)Nc3ccccc32)c1	Jurkat NFkB inh 58 | Jurkat NFkB conf inactive
O=C(Nc1ccc([N+](=O)[O-])cc1)Nc1ccon1	Jurkat NFkB inh 63 | Jurkat NFkB conf inactive
c1ccc2sc(SCSc3nc4ccccc4s3)nc2c1	none
COC(=O)[C@]12C[C@H](CC(=O)N3CCCC3)C(=O)N(CCC3=CCCCC3)C1=C[C@H](C1CCCC1)O[C@@H]2C	none (no result: Gli-Sufu block, Jurkat NFkB inh, GalR3 antag, 697 NFkB inh)
COC(=O)c1cccc(Cn2ccc3ccc(-c4ccc5ccn(C(=O)C6CCC6)c5c4)cc32)c1	none (no result: Gli-Sufu block, Jurkat NFkB inh, GalR3 antag, 697 NFkB inh)
COCCCn1c(-c2cccc(Cl)c2)nc2c1c(=O)[nH]c(=O)n2Cc1ccccc1	none
CCn1cc(CN(C)S(=O)(=O)c2cccc([N+](=O)[O-])c2)cn1	none
O=C(Nc1ccc2c(c1)Cc1ccccc1-2)NC1CCCCN(Cc2ccc(Cl)cc2)C1=O (stereo not given)	none (no result: Gli-Sufu block, Jurkat NFkB inh, GalR3 antag, 697 NFkB inh)
c1csc(-c2nnc(-c3ccc(N4CCOCC4)cc3)o2)c1	none | Jurkat NFkB conf inactive
CCN(CC)c1ccc2c(cc1=O)[C@@H](NC)CCc1cc(OC)c(OC)c(OC)c1-2	Jurkat NFkB inh 60 | Jurkat NFkB conf inactive
O=C(c1cc(-c2ccc(Cl)cc2)nc2ccccc12)N1CCN(c2ncccn2)CC1	none (no result: Gli-Sufu block, Jurkat NFkB inh, GalR3 antag, 697 NFkB inh)
COC(=O)c1cnc(Oc2ccc(NC(=O)NC(=O)c3c(F)cccc3Cl)cc2)cc1C(F)(F)F	Jurkat NFkB inh 50 | Jurkat NFkB conf inactive
C[N+]1=C(N)NC2=C3CCCCC3n3c(=O)n(-c4ccccc4)c(=O)n3C2C1 (stereo not given)	none (no result: Gli-Sufu block, Jurkat NFkB inh, GalR3 antag, 697 NFkB inh)
CC1=C([N+](=O)[O-])C(c2ccccc2)C2=C(N1)c1ccccc1C2=O (stereo not given)	Jurkat NFkB inh 61 | Jurkat NFkB conf 47
COC(=O)[C@]12C[C@H](CC(=O)NCCc3ccccc3OC)C(=O)N(Cc3cccc4ccccc34)C1=C[C@H](COCc1ccccc1)O[C@@H]2C	none (no result: Gli-Sufu block, Jurkat NFkB inh, GalR3 antag, 697 NFkB inh)
COc1cccc(C=O)c1OC(=O)N1CCOCC1	none
Cc1ccc(Cn2cc(COC(=O)NCC(C)C)nn2)cc1	none (no result: Gli-Sufu block, Jurkat NFkB inh, GalR3 antag, 697 NFkB inh)
O=C(O)c1ccc2c3n(nc2c1)-c1ccc(Cl)cc1CO3	Jurkat NFkB inh 59 | Jurkat NFkB conf inactive
O=C(Nc1ccc(Cl)cn1)c1ccc2c(Cl)c3c(nc2c1)CCC3	none (no result: Gli-Sufu block) | Jurkat NFkB conf inactive
O=C(c1ccco1)N1c2ccccc2Sc2ccccc21	none
CN1C(=O)c2cc(NS(C)(=O)=O)ccc2OC[C@H]2O[C@@H](CC(=O)NCc3ccc(-c4ccccc4)cc3)CC[C@@H]21	none (no result: Gli-Sufu block, Jurkat NFkB inh, GalR3 antag, 697 NFkB inh)
Cc1cc(-c2csc(Nc3ccccn3)n2)ccc1F	none | Jurkat NFkB conf inactive
COC(=O)[C@]12C[C@H](CC(=O)NCCCCc3ccccc3)C(=O)N(CCC3=CCCCC3)C1=C[C@H](C(C)C)O[C@@H]2C1CC1	none (no result: Gli-Sufu block, Jurkat NFkB inh, GalR3 antag, 697 NFkB inh)
Cc1ccccc1Cn1cc(CN2[C@H](C)COc3cc(Br)ccc3S2(=O)=O)nn1	none (no result: Gli-Sufu block, Jurkat NFkB inh, GalR3 antag, 697 NFkB inh)
Cc1cc2cc(CN(CC3CCCO3)C(=S)NCc3ccco3)c(=O)[nH]c2cc1C (stereo not given)	none
Cc1ccc(-c2cc([C@H]3[C@@H]4C=CCC[C@@]4(C)C(=O)N3Cc3ccccc3)ccc2F)cc1	none
CC(=O)OCC(=O)Nc1ccc([N+](=O)[O-])cc1Cl	none
Cc1ccc(O)c(NC(=O)CCC2CCCCC2)c1	Jurkat NFkB inh 64.4 | Jurkat NFkB conf inactive
NC(=O)c1ccccc1NC(=O)c1ccc2ccccc2c1	none | Jurkat NFkB conf inactive
O=C(/C=C\Nc1cccc(F)c1)c1cccs1	none | Jurkat NFkB conf inactive
CCOC(=O)[C@@]12CCCC3=C1N(CCC3)C(=O)[C@H]2CC(=O)NCc1ccccc1	none (no result: Gli-Sufu block, Jurkat NFkB inh, GalR3 antag, 697 NFkB inh)
Cc1nc2cc(C(=O)N3CCN(C(=O)C(C)(C)C)CC3)ccc2n1C1CCCC1	none (no result: Gli-Sufu block, Jurkat NFkB inh, GalR3 antag, 697 NFkB inh)
Clc1ccc([C@H]2OC[C@@]3(CNCc4ccccn4)CS[C@H](c4ccc(Cl)cc4)N23)cc1	none (no result: Gli-Sufu block, Jurkat NFkB inh, GalR3 antag, 697 NFkB inh)
COC(=O)[C@]12C[C@H](CC(=O)N3CCC(c4ccccc4)CC3)C(=O)N(CCC3=CCCCC3)C1=C[C@H](C(C)C)O[C@@H]2C1CC1	none (no result: Gli-Sufu block, Jurkat NFkB inh, GalR3 antag, 697 NFkB inh)
O=C(COc1ccc(Br)cc1)N/N=C1\SCC(=O)N1c1ccc(F)cc1	Jurkat NFkB inh 99.2 | Jurkat NFkB conf inactive
Cc1cccc(NS(=O)(=O)c2ccc(-c3cnc(C4CC4)o3)cc2)c1C	Jurkat NFkB inh 60.3 | Jurkat NFkB conf 66.2
Fc1ccc2c(Cl)c(-c3nnc(-c4cccs4)o3)sc2c1	none | Jurkat NFkB conf inactive
CCOC(=O)[C@@H]1c2[nH]c3ccccc3c2C[C@@]2(C(=O)OC)C=CCN12	none (no result: Gli-Sufu block, Jurkat NFkB inh, GalR3 antag, 697 NFkB inh)
COc1ccccc1CNC(=O)c1cccc(-c2ccc(C)c3ccccc23)n1	Jurkat NFkB inh 61.4 (no result: Gli-Sufu block) | Jurkat NFkB conf inactive
Oc1ccc2ccccc2c1N=Nc1ccccn1	Jurkat NFkB inh 62.0 | Jurkat NFkB conf 52.1
COc1ccc(NS(=O)(=O)c2cc(-c3cnc(C4CC4)o3)ccc2C)cc1	Jurkat NFkB inh 59.1 | Jurkat NFkB conf 48.9
CCCC1CCC2(CC1)CCC2OC(=O)Nc1cccc(Cl)c1 (stereo not given)	none (no result: Gli-Sufu block, Jurkat NFkB inh, GalR3 antag, 697 NFkB inh)
Cc1cccc(N2CCN(C(=O)c3cccc(N4CCCC4=O)c3)C(C)C2)c1 (stereo not given)	Jurkat NFkB inh 56 | Jurkat NFkB conf inactive
O=S(=O)(Nc1ccccc1)c1ccc(-c2cnc(C3CC3)o2)cc1	Jurkat NFkB inh 52.7 | Jurkat NFkB conf inactive
CC(=O)c1cccc(NC(=S)NC(=O)c2ccc(C)cc2)c1	none
Nc1nc(-c2ccccc2)nc2sc3c(c12)CCCC3	none | Jurkat NFkB conf inactive
CCC1=Nc2cc(C(=O)NCc3cccnc3)ccc2Sc2ccc(C)cc21	Jurkat NFkB inh 56 | Jurkat NFkB conf inactive
O=c1[nH]cnc2c1ncn2C1OC(CO)C(O)C1O (stereo not given)	none (no result: Jurkat NFkB inh, 697 NFkB inh)
CC(=O)c1cccc(NC(=S)NC(=O)c2ccc(Br)cc2)c1	Jurkat NFkB inh 91.3 | Jurkat NFkB conf inactive
COc1ccc(-c2cc3ccc(OCC(C)=O)cc3oc2=O)cc1	none | Jurkat NFkB conf inactive
COc1cccc(NC(=O)n2ccc3ccc(-c4ccc5ccn(C(=O)Nc6cccc(OC)c6)c5c4)cc32)c1	none (no result: Gli-Sufu block, Jurkat NFkB inh, GalR3 antag, 697 NFkB inh)
COc1ccc(S[C@]2(C(=O)N3CCN(c4ncccn4)CC3)CC(=O)N(c3ccc(OC)cc3)[C@@H]2c2ccc(OC)cc2)cc1	none (no result: Gli-Sufu block, Jurkat NFkB inh, GalR3 antag, 697 NFkB inh)
COc1ccc(N/C=C/C(=O)c2ccc(C)cc2)c([N+](=O)[O-])c1	none | Jurkat NFkB conf inactive
